Results taken from PubChem BioAssay.
“And” between values parts separate entries of the source, which are not always exact repeats. Equal entries are not always repeated. Results filed as inconclusive are left out. The source made the active and inactive calls.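 Rule for the calls, unless noted: active = normalized viability below 100% at a tested concentration; inactive = the rest.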

Assays:
[1] = viability loss in pontine glioma line – cell-based, SU-DIPG-XVII, MIPE5.0, CellTiter-Glo, qHTS, dose response (AID 1347060; cut-off not given, nearly all actives have AC50 up to about 26 µM;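 for AC50: cells exposed to compound for 48 hours before viability readout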); conditions: CellTiter-Glo ATP luminescence
[2] = viability loss in pontine glioma line – cell-based, SU-DIPG-IV, MIPE4.0, CellTiter-Glo, qHTS, dose response (AID 1347063; cut-off not given, nearly all actives have AC50 up to about 30 µM;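 note: compound exposure lasted 48 hours before the viability readout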); conditions: CellTiter-Glo ATP luminescence
[3] = viability loss in pontine glioma line – cell-based, SU-DIPG-XIII, MIPE5.0, CellTiter-Glo, qHTS, dose response (AID 1347064; cut-off not given, nearly all actives have AC50 up to about 23 µM;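 for AC50: cells exposed to compound for 48 hours before the viability read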); conditions: CellTiter-Glo ATP luminescence
[4] = viability loss in pontine glioma line – cell-based, SU-DIPG-XXV, MIPE5.0, CellTiter-Glo, qHTS, dose response (AID 1347065; cut-off not given, nearly all actives have AC50 up to about 26 µM;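 note: cells exposed to compound for 48 hours before ATP readout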); conditions: CellTiter-Glo ATP luminescence
[5] = JHH-DIPG-1 glioma cell viability, MIPE5.0 library, CellTiter-Glo luminescence, qHTS (AID 1347067; cut-off not given, nearly all actives have AC50 up to about 26 µM;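 note: cells exposed to compound for 48 hours before readout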); conditions: JHH-DIPG-1 glioma viability, CellTiter-Glo ATP luminescence
[6] = growth inhibition of DIPG cells – cell-based, MIPE5.0 library, qHTS (AID 1347068; cut-off not given, nearly all actives have IC50 up to about 30 µM;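 for IC50: cells exposed to compound for 48 hours before viability readout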); conditions: SU-DIPG-XXV viability
[7] = viability loss with induced miR-34 in A549 – imaging, A549 dox-inducible miR-34, nuclei and caspase counts, primary screen (AID 1347080;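 active = compounds whose cell count with miR-34 switched on is under 0.7 times the count with it off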); conditions: A549 miR-34 inducible, Hoechst nuclei count, 48 h
[8] = compounds altering HSF1 focus formation in cells – imaging, Selleck Cancer Library (AID 1347162; in the data active = plate-normalised HSF1 focus index below about 0.46); conditions: human cells, HSF1 nuclear foci imaging, at 10 µM; SSMD: measured here: HSF1 foci SSMD mean; cell count: measured here: cell number; plate-normalised HSF1 focus index: stronger effect = lower value
[9] = MELAS cybrid and Rieske KO viability enhancers – cell-based, MELAS cybrids, Rieske KO mouse fibroblasts, CellTiter-Glo, primary screen (AID 1508586;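 active = mean z-score across replicates of 1.96 or higher in either the MELAS or the Rieske mutant cell line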;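 note: z relative to plate mean and SD of compound and empty wells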); conditions: low glucose
[10] = drug combination growth inhibition, ovarian cancer – cell-based, oncology-focused library, rucaparib conditional, profiling panel (AID 1508598); conditions: patient-derived ovarian cancer cells, CellTiter-Glo viability, 144 h, stronger effect = lower value
[11] = P. berghei load reduction in hepatocytes – cell-based, HepG2, luciferase luminescence, HepG2 viability, primary screen (AID 624349; in the data active = parasite load remaining mostly below about 12%, no sharp cut-off; inactive = mostly above about 10%;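 note: 100% = mean of DMSO negative control wells on the same plate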); conditions: P. berghei liver stage in HepG2, luciferase luminescence, concentration not given here; parasite load remaining: stronger effect = lower value; viability: measured here: HepG2 viability without parasites
[12] = growth inhibition of DIPG cells – cell-based, MIPE4.0 library, CellTiter-Glo luminescence, qHTS (AID 1347066; cut-off not given, nearly all actives have AC50 up to about 30 µM;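 note: cells exposed to compound for 48 hours before readout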); conditions: SU-DIPG-VI viability, CellTiter-Glo ATP luminescence
[13] = stronger effect = lower value, cell number ratio, induced over uninduced
[14] = measured here: relative caspase fold change +Dox/-Dox
[15] = measured here: total cells with miR-34 induction, stronger effect = lower value
[16] = measured here: total cells without miR-34 induction
[17] = MELAS cybrid survival, CellTiter-Glo 48 h, stronger effect = higher value
[18] = Rieske KO mouse fibroblast survival, CellTiter-Glo 72 h
[19] = at 0.000305 µM, OCI-C5x cells, with rucaparib 10 µM, 100% = cells with rucaparib alone
[20] = at 0.000305 µM, OCI-C5x cells, without rucaparib
[21] = at 0.000305 µM, OCI-P5x cells, with rucaparib 20 µM, 100% = cells with rucaparib alone
[22] = at 0.000305 µM, OCI-P5x cells, without rucaparib
[23] = at 0.00122 µM, OCI-C5x cells, with rucaparib 10 µM, 100% = cells with rucaparib alone
[24] = at 0.00122 µM, OCI-C5x cells, without rucaparib
[25] = at 0.00122 µM, OCI-P5x cells, with rucaparib 20 µM, 100% = cells with rucaparib alone
[26] = at 0.00122 µM, OCI-P5x cells, without rucaparib
[27] = at 0.00488 µM, OCI-C5x cells, with rucaparib 10 µM, 100% = cells with rucaparib alone
[28] = at 0.00488 µM, OCI-C5x cells, without rucaparib
[29] = at 0.00488 µM, OCI-P5x cells, with rucaparib 20 µM, 100% = cells with rucaparib alone
[30] = at 0.00488 µM, OCI-P5x cells, without rucaparib
[31] = at 0.0195 µM, OCI-C5x cells, with rucaparib 10 µM, 100% = cells with rucaparib alone
[32] = at 0.0195 µM, OCI-C5x cells, without rucaparib
[33] = at 0.0195 µM, OCI-P5x cells, with rucaparib 20 µM, 100% = cells with rucaparib alone
[34] = at 0.0195 µM, OCI-P5x cells, without rucaparib
[35] = at 0.0781 µM, OCI-C5x cells, with rucaparib 10 µM, 100% = cells with rucaparib alone
[36] = at 0.0781 µM, OCI-C5x cells, without rucaparib
[37] = at 0.0781 µM, OCI-P5x cells, with rucaparib 20 µM, 100% = cells with rucaparib alone
[38] = at 0.0781 µM, OCI-P5x cells, without rucaparib
[39] = at 0.313 µM, OCI-C5x cells, with rucaparib 10 µM, 100% = cells with rucaparib alone
[40] = at 0.313 µM, OCI-C5x cells, without rucaparib
[41] = at 0.313 µM, OCI-P5x cells, with rucaparib 20 µM, 100% = cells with rucaparib alone
[42] = at 0.313 µM, OCI-P5x cells, without rucaparib
[43] = at 1.25 µM, OCI-C5x cells, with rucaparib 10 µM, 100% = cells with rucaparib alone
[44] = at 1.25 µM, OCI-C5x cells, without rucaparib
[45] = at 1.25 µM, OCI-P5x cells, with rucaparib 20 µM, 100% = cells with rucaparib alone
[46] = at 1.25 µM, OCI-P5x cells, without rucaparib
[47] = at 5 µM, OCI-C5x cells, with rucaparib 10 µM, 100% = cells with rucaparib alone
[48] = at 5 µM, OCI-C5x cells, without rucaparib
[49] = at 5 µM, OCI-P5x cells, with rucaparib 20 µM, 100% = cells with rucaparib alone
[50] = at 5 µM, OCI-P5x cells, without rucaparib

Cc1ccc(F)c(NC(=O)Nc2ccc(-c3cccc4[nH]nc(N)c34)cc2)c1
inactive: fold change [7, 13] 0.905 | plate-normalised HSF1 focus index [8] 1.21 | z-score [9, 17] -0.438 | viability [10, 19] 110% | viability [10, 20] 114% | viability [10, 23] 108% | viability [10, 24] 112% | viability [10, 27] 119% | viability [10, 28] 112% | viability [10, 31] 110% | viability [10, 32] 119% | viability [10, 33] 108% | viability [10, 35] 111% | viability [10, 36] 110% | viability [10, 37] 103% | viability [10, 38] 102% | viability [10, 39] 113% | viability [10, 40] 107% | viability [10, 43] 112% | viability [10, 44] 123% | viability [10, 48] 145%
0.989: fold change [7, 14]
0.36: z-score [9, 18]
2860: cell count [7, 16]
2590: cell count [7, 15]
4.01: SSMD [8]
6540: cell count [8]
active: AC50 [1] 14.8 µM | AC50 [2] 14.8 µM | AC50 [3] 7.42 µM | AC50 [4] 8.33 µM | AC50 [5] 1.05 µM | IC50 [6] 18.6 µM | viability [10, 21] 85.4% | viability [10, 22] 19.5% | viability [10, 25] 81.6% | viability [10, 26] 16.8% | viability [10, 29] 96.5% | viability [10, 30] 97.7% | viability [10, 34] 97.3% | viability [10, 41] 91.5% | viability [10, 42] 90.2% | viability [10, 45] 99.2% | viability [10, 46] 87.8% | viability [10, 47] 83.6% | viability [10, 49] 14.3% | viability [10, 50] 35.5%

Nc1nc(Nc2ccc(S(N)(=O)=O)cc2)nn1C(=O)c1c(F)cccc1F
1400: cell count [7, 15]
inactive: parasite load remaining [11] 42.7% | outcome [12] | fold change [7, 13] 0.887 | plate-normalised HSF1 focus index [8] 0.961 | z-score [9, 17] -0.135
-1.32: z-score [9, 18]
6780: cell count [8]
active: AC50 [1] 6.61 µM | AC50 [2] 9.35 µM | AC50 [3] 4.68 µM | AC50 [4] 6.61 µM | IC50 [6] 10.5 µM | viability [10, 19] 95% | viability [10, 20] 99.5% | viability [10, 21] 89.3% | viability [10, 22] 84.9% | viability [10, 23] 96.6% | viability [10, 24] 96.5% | viability [10, 25] 91.5% | viability [10, 26] 86% | viability [10, 27] 93.6% | viability [10, 28] 93.3% | viability [10, 29] 94.7% | viability [10, 30] 94.4% | viability [10, 31] 94.9% | viability [10, 32] 98.4% | viability [10, 33] 92.3% | viability [10, 34] 94.6% | viability [10, 35] 91.7% | viability [10, 36] 90.6% | viability [10, 37] 87.9% | viability [10, 38] 84% | viability [10, 39] 93.3% | viability [10, 40] 86.1% | viability [10, 41] 90.8% | viability [10, 42] 87.7% | viability [10, 43] 82.9% | viability [10, 44] 83.9% | viability [10, 45] 87.4% | viability [10, 46] 69.8% | viability [10, 47] 13.2% | viability [10, 48] 11.5% | viability [10, 49] 19.1% | viability [10, 50] 13.1%
-0.763: SSMD [8]
0.788: fold change [7, 14]
170%: viability [11]
1580: cell count [7, 16]

COC(=O)c1ccc2c(C(=Nc3ccc(N(C)C(=O)CN4CCN(C)CC4)cc3)c3ccccc3)c(O)[nH]c2c1
5790: cell count [7, 15]
7520: cell count [8]
6370: cell count [7, 16]
active: AC50 [1] 1.48 µM | AC50 [2] 9.35 µM | AC50 [3] 2.09 µM | AC50 [4] 1.66 µM | AC50 [5] 5.9 µM | IC50 [6] 3.32 µM | viability [10, 25] 95.9% | viability [10, 29] 95.7% | viability [10, 33] 94.4% | viability [10, 34] 97.5% | viability [10, 37] 93% | viability [10, 38] 96.8% | viability [10, 41] 87% | viability [10, 42] 97.6% | viability [10, 45] 66.6% | viability [10, 46] 73.9% | viability [10, 49] 51.6% | viability [10, 50] 59.1%
inactive: outcome [12] | fold change [7, 13] 0.909 | plate-normalised HSF1 focus index [8] 1.08 | z-score [9, 17] -0.457 | viability [10, 19] 119% | viability [10, 20] 127% | viability [10, 21] 103% | viability [10, 22] 111% | viability [10, 23] 107% | viability [10, 24] 128% | viability [10, 26] 102% | viability [10, 27] 114% | viability [10, 28] 118% | viability [10, 30] 104% | viability [10, 31] 120% | viability [10, 32] 115% | viability [10, 35] 116% | viability [10, 36] 116% | viability [10, 39] 128% | viability [10, 40] 118% | viability [10, 43] 124% | viability [10, 44] 116% | viability [10, 47] 124% | viability [10, 48] 118%
2.23: SSMD [8]
1.19: fold change [7, 14]
-1.1: z-score [9, 18]

C[C@H]1[C@H](O)O[C@@H]2O[C@@]3(C)CC[C@H]4[C@H](C)CC[C@@H]1[C@@]24OO3
inactive: outcome [12]
active: AC50 [1] 2.95 µM | AC50 [2] 2.96 µM | AC50 [3] 4.68 µM | AC50 [4] 7.42 µM

COc1ccc2c(c1)CC[C@@H]1[C@@H]2CC[C@]2(C)[C@@H](NCCCCCCN3C(=O)C=CC3=O)CC[C@@H]12
inactive: outcome [1] | outcome [2] | outcome [3] | outcome [4] | outcome [12] | outcome [5] | outcome [6] | fold change [7, 13] 0.933 and 0.926
6300 and 5860: cell count [7, 16]
1.05 and 1.65: fold change [7, 14]
5880 and 5430: cell count [7, 15]
